# Assay outcomes deposited in PubChem BioAssay by National Center for Advancing Translational Sciences (NCATS).
# HepG2 tox = kills HepG2 cells in TGF-b inhibitor counter-screen. actives 0.76% (n = 410,000). HepG2 CAGA-GFP viability, ATP luminescence, 18 h. Potency, µM (highest dose often 46.1 µM), for the others: at the top dose activity change, negative = cytotoxicity, usual class: cytotoxic. AID 588856
#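 CellTiter-Glo luminescence gave cytotoxicity after 18 hours at 37 degrees C. The cells were HepG2 CAGA-GFP in 1% FBS DMEM, stimulated with 500 pg/mL TGF-beta after compound addition. %Activity was normalised to no-cell wells (complete cell-killing) and DMSO (no toxicity), and curves were fitted and classified.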
# GLP1R inv ag = acts as inverse agonist at human GLP-1 receptor. P43220. HEK293 GLP-1R CRE-luciferase, luminescence, 24 h; GLP-1R form is constitutively active. Potency, µM (doses to about 38.3 µM), inactives show top-dose activity change, negative = inhibition, usual class: inhibitors. actives 1.6% (n = 410,000). AID 624417; note: % is set by controls: 0 for no effect and ±100 for the full control effect; nearly all actives have a fitted effect of over 55% in size
# Target sequence (P43220 whole entry, looked up): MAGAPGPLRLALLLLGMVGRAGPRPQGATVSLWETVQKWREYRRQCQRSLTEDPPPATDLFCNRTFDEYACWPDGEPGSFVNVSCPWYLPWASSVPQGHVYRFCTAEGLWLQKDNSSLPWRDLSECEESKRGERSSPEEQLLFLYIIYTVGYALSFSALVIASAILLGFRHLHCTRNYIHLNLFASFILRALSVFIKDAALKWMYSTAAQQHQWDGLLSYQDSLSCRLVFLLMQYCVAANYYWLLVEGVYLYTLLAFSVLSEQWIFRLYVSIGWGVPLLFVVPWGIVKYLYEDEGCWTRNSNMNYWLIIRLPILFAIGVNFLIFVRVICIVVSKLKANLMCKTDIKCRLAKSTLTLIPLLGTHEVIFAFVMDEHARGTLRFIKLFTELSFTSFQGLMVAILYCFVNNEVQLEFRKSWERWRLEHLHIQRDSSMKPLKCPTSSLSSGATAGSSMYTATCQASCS
#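 Luminescence readout: a drop in cAMP-driven luciferase signal flags inverse agonism at a constitutively active GLP-1R stably expressed in HEK293. Compound exposure lasted 24 hr at 37 deg C, 5% CO2.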
# S2 tox = viability counter-screen for ATXN expression inhibitors. Potency, µM (titrated, usually from 56.7 µM), most hits filed as cytotoxic. actives 0.49% (n = 400,000). S2 cells (HEK-293 line with an ATXN2-luciferase reporter) viability, CellTiter-Fluor protease fluorescence, 24 h; note: nearly all actives have a fitted effect of over 40% in size
# TGFb SMAD3 inh = TGF-b pathway inhibition. actives 1.2% (n = 410,000). Potency, µM (top dose mostly 46.1 µM), for the others: at the top dose activity, negative = inhibition, hits mostly inhibitors. HepG2 CAGA-GFP TGF-b/SMAD3 reporter, GFP fluorescence, 18 h; TGF-beta stimulated, 500 pg/mL final. AID 588855; note: % is set by controls: 0 for no effect and ±100 for the full control effect; nearly all actives have a fitted effect of over 65% in size
#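 Cell-based qHTS in HEPG2 carrying a CAGA-GFP Smad reporter; compounds added before 500 pg/mL final TGF-beta, 18 h incubation at 37 degrees C, GFP fluorescence quantified per cell by imaging cytometry.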
# ATXN2 expr inh = reduces ATXN2 reporter expression in HEK-293 cells. AID 1745845. Potency, µM (highest dose often 57 µM), inactives show top-dose activity change, negative = inhibition, usual class: inhibitors. HEK-293 ATXN2-luciferase reporter, luminescence, 24 h. actives 0.72% (n = 360,000); note: % is set by controls: 0 for no effect and ±100 for the full control effect; nearly all actives have a fitted effect of over 55% in size
#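 qHTS (up to 57 uM final) was run with 24 h compound exposure of reporter cells at 37 °C. Each well was multiplexed: SteadyGlo luminescence measured ATXN2-luciferase expression after a fluorogenic Gly-Phe-AFC viability readout (25 uM final).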
# GLP-1R agonist = activates the human GLP-1 receptor | HEK293 GLP-1R CRE-luciferase, luminescence, 4-6 h; cells express a hypersensitive GLP-1R form | P43220 | Potency, µM (series often up to 45.6 µM), inactives show top-dose activation, most hits filed as activators | actives 0.007% (n = 380,000); note: % of control where 0% means no effect
# * = called active by the depositor; i = inactive; ? = inconclusive; . = no result given; ! = not active in a repeat; [ ] = dose if it differs, or a comment. Rows were chosen to be rich in hits. Some 3.7% of all compounds tested hit in one or more screens of this group. Calls come from the whole dose curve; as a rule, active = well fitted curve in the direction sought with a large enough effect; inconclusive = small, poorly fitted or top-dose-only effect, or another doubt; inactive = no such curve, though single readings can be large; an effect the other way counts as inactive or inconclusive. Potency is the fitted concentration of half-maximal effect.
SMILES,HepG2 tox,GLP1R inv ag,S2 tox,TGFb SMAD3 inh,ATXN2 expr inh,GLP-1R agonist
CN(c1ccc(/C=C/c2ccccc2)cc1)P1(=O)NCCCO1 (stereo not given),-19%,.,.,1%,.,.
CCOc1ccc(N2C(=O)c3[nH]nc(-c4ccc(OC)cc4)c3C2c2cccs2)cc1 (stereo not given),-28%,?,18µM*,?,?,.
CCOc1cc(CNCCc2ccc(S(N)(=O)=O)cc2)ccc1OCc1ccc(Cl)cc1,-106%,?,?,?,?,-41%
CCc1cccc(C)c1NC(=O)Cn1ccn(Cc2ccc(Cl)cc2)c(=O)c1=O,-13%,-10%,.,-15%,.,.
N#C/C(=N\Nc1ccc(S(=O)(=O)N2CCc3ccccc32)cc1)C(N)=S,-62%,?,i,11µM*,-27%[11.3 µM],-3%
CCCCOc1ccc(NC(=O)CSc2ccc(C(=O)O)cn2)cc1,8%,4%,i,-3%,7%,.
CCN(CCNCC(O)COc1ccccc1C(C)C)c1cccc(C)c1 (stereo not given),16µM*,?,.,?,?,1%
COc1cc2c(cc1OC)-c1cc(Nc3ccccc3Br)nc(=O)n1CC2,-3%,131%,i,37%,4%,8.9µM*
O=C(NN1CCCC1)NS(=O)(=O)c1ccc(Cl)cc1,.,.,i,.,7%,0%
COc1ccccc1N1CCN(CC(O)COc2ccc(C)cc2C(C)(C)C)CC1 (stereo not given),16µM*,?,.,?,.,.
CCOC(=O)/C(=C\c1ccc(OC(F)F)cc1)C1=Nn2c(nnc2-c2ccc(Cl)cc2)SC1,2.5µM*,?,?,4µM*,?,-18%
C/C(=C(\CCO)SS/C(CCO)=C(\C)N(C=O)Cc1cnc(C)nc1N)N(C=O)Cc1cnc(C)nc1N,.,.,i,.,17%,.
CCOC(=O)c1cc([N+](=O)[O-])cc([N+](=O)[O-])c1Sc1ncnc2nc[nH]c12,-101%,?,.,13µM*,?,-14%
COc1ccc(C(=O)N/N=C/c2cc(Br)ccc2O)cc1OC,-19%,?,i,-8%,1.4µM*,0%
O=C(NCCN1CCOCC1)C1(C(F)(F)F)C/C(=C/CCO)CCCO1 (stereo not given),-2%,.,.,6%,.,.
CN(C)c1nc(NCc2ccccc2)nc(N/N=C/c2ccc3c(c2)OCO3)n1,-25%,10µM*,i,5%,13%,1%
O=C(O)c1ccc(N=NNc2cccc([N+](=O)[O-])c2)cc1,-7%,-22%,i,1%,35%,-1%
COc1ccc(-c2noc(-c3cc(C(C)C)[nH]n3)n2)cc1,-50%,?,.,?,.,.
COc1ccc(C(=O)N[C@H](C(=O)Nc2nc3c(s2)CCCC3)C(C)C)cc1,6%,?,i,?,58%,11%
COc1ccc(-c2cc(-c3ccccc3)c(C#N)c(S(C)=O)n2)cc1 (stereo not given),-27%,?,?,-19%,28µM*,-19%
COc1ccc2c(c1)c1c(c(=O)n(-c3ccccc3C)c(=O)n1CC(N)=O)n2C,-4%,-8%,?,-18%,-10%,-1%
COc1cc2ccccc2cc1C(=O)N1CCN(c2nc3c(F)cc(F)cc3s2)CC1,-22%,5%,i,7.1µM*,?,.
C#CCN(C(=O)c1cc(COc2ccc(C)c(C)c2)on1)C1CCCCC1,-7%,10µM*,i,-76%,-13%,9%
CCc1ccc2c(c1)C1(C(=O)N2)N2CCCC2C(C(=O)c2ccc3ccccc3c2)C12C(=O)Nc1ccccc12 (stereo not given),10µM*,?,?,16µM*,?,-7%
COc1cccc(/C=N/NC(=O)C(C)n2nc(C)c([N+](=O)[O-])c2C)c1O (stereo not given),-7%,1.8µM*,?,-1%,25µM*,-3%
SMILES,HepG2 tox,GLP1R inv ag,S2 tox,TGFb SMAD3 inh,ATXN2 expr inh,GLP-1R agonist
Cc1ncc(-c2ccc(F)cc2)c(C2CCCN(Cc3cccc(O)c3)C2)n1 (stereo not given),.,.,i,.,.,.
CN1[C@@H]2CC(OC(=O)[C@@H](CO)c3ccccc3)C[C@@H]1[C@H]1O[C@H]12 (stereo not given in full),.,.,.,.,.,10%
CN[C@H](CC(C)C)C(=O)N[C@H]1C(=O)N[C@@H](CC(N)=O)C(=O)N[C@@H]2C(=O)N[C@H]3C(=O)N[C@H](C(=O)N[C@H](C(=O)O)c4cc(O)cc(O)c4-c4cc3ccc4O)[C@H](O)c3ccc(c(Cl)c3)Oc3cc2cc(c3O[C@@H]2O[C@H](CO)[C@@H](O)[C@H](O)[C@@H]2O[C@H]2C[C@](C)(N)[C@H](O)[C@H](C)O2)Oc2ccc(cc2Cl)[C@H]1O,.,.,.,.,3%,.
O=C(CN1CCN(c2ccccc2Cl)CC1)NC1CCCc2ccccc21 (stereo not given),6%,10µM*,i,?,-16%,3%
CC(=O)c1ccccc1Oc1cc(NN2CCCCC2)c([N+](=O)[O-])cc1[N+](=O)[O-],-32%,?,i,-17%,-1%,-5%
CCC1CN(C(=O)N2CCC(C(=O)NCc3cccc(OC)c3OC)CC2)c2cc(C)ccc2O1 (stereo not given),-18%,?,i,11µM*!,-7%,7%
COc1ccc(-c2n[nH]c(C)c2-c2cscn2)c(O)c1,-3%,-12%,i,-1%,1%,1%
CC(=O)N1CCC(C(=O)N2CCN(S(=O)(=O)c3ccc(Cl)s3)CC2)CC1,14µM*,-14%,i,-16%,-10%,1%
Cc1ccc(C(=O)c2sc(Nc3ccc(F)cc3)nc2N)c(C)c1,-75%,5µM*,i,13µM*,?,.
CC(=O)N(C(C)=O)c1c(C#N)c(C)n(-c2ccccc2)c1C(=O)c1ccccc1,-7%,5.6µM*,i,-15%,-19%,-12%
NCCCn1c(C(=O)c2cc(Cl)c(N)c(Cl)c2)c2ccc([N+](=O)[O-])cc2[n+]1[O-],-45%,-32%,10µM*,?,?,-4%
C#CCCc1ccccc1/C=[N+](/C)[O-],-94%,9%,i,16µM*,-7%,4%
Cc1cccc(OCC(=O)Nc2ccc3nc(Nc4cccc(C(F)(F)F)c4)cc(C)c3c2)c1,-19%,3%,i,-3%,-8%,1%
CC#CC[C@@H](C)[C@@H](O)/C=C/[C@H]1[C@H]2c3cccc(CCCC(=O)O)c3O[C@H]2C[C@@H]1O,.,.,.,.,.,1%
Cc1ccc(NC(=O)Cn2c(=O)n(CCc3ccccc3)c(=O)c3c4c(sc32)CCCC4)c(C)c1,10%,3%,i,8%,1%,-1%
Cc1cccc(N/C=C/c2onc(C)c2[N+](=O)[O-])c1,-25%,1%,i,31%,33%,1%
COC(=O)C1=CO[C@@H](O)[C@@H]2C(CO)=CC[C@@H]12,.,.,.,.,-10%,.
